The text below walks through data of PubChem BioAssay.

Where “and” joins values, the source holds several entries; their conditions need not be identical. Equal entries are not always repeated. Records with an inconclusive call do not appear. Calls of active or inactive are those of the source.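 How the source made its calls, unless noted: active means normalized viability below 100% at a tested concentration; inactive means the rest.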

A short description of test [1]: growth inhibition of DIPG glioma cells, dose response, cell-based, SU-DIPG-XVII, MIPE5.0, CellTiter-Glo, qHTS (AID 1347060; cut-off not given, nearly all actives have AC50 up to about 26 µM;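 on AC50: cells exposed to compound for 48 hours before viability readout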). Particulars: SU-DIPG-XVII viability, CellTiter-Glo ATP luminescence.
Test [2] is described as follows: growth inhibition of DIPG glioma cells, dose response, cell-based, SU-DIPG-XIII, MIPE4.0, CellTiter-Glo, qHTS (AID 1347061; cut-off not given, nearly all actives have AC50 up to about 37 µM;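 further: cells exposed to compound for 48 hours before readout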). The settings on record: SU-DIPG-XIII viability, CellTiter-Glo ATP luminescence. In general terms: Cellular ATP, detected with luciferase, serves as a proxy for viable cell number.
A short description of test [3]: growth inhibition of DIPG glioma cells, dose response, cell-based, JHH-DIPG-1, MIPE4.0, CellTiter-Glo, qHTS (AID 1347062; cut-off not given, nearly all actives have AC50 up to about 27 µM;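 on AC50: cells exposed to compound for two days before readout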). Particulars: JHH-DIPG-1 viability, CellTiter-Glo ATP luminescence.
Test [4] in a line: growth inhibition of DIPG glioma cells, dose response, cell-based, SU-DIPG-IV, MIPE4.0, CellTiter-Glo, qHTS (AID 1347063; cut-off not given, nearly all actives have AC50 up to about 30 µM;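 further: compound exposure lasted 48 hours before the viability readout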). Particulars: SU-DIPG-IV viability, CellTiter-Glo ATP luminescence.
Test [5] can be described thus: viability loss in pontine glioma line – cell-based, SU-DIPG-XXV, MIPE5.0, CellTiter-Glo, qHTS, dose response (AID 1347065; cut-off not given, nearly all actives have AC50 up to about 26 µM;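 further: cells exposed to compound for 48 hours before ATP readout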). The settings on record: CellTiter-Glo ATP luminescence.
Test [6] is described as follows: SU-DIPG-VI glioma cell viability, MIPE4.0 library, CellTiter-Glo luminescence, qHTS (AID 1347066; cut-off not given, nearly all actives have AC50 up to about 30 µM;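 further: cells exposed to compound for 48 hours before readout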). Particulars: CellTiter-Glo ATP luminescence.
The nature of test [7]: JHH-DIPG-1 glioma cell viability, MIPE5.0 library, CellTiter-Glo luminescence, qHTS (AID 1347067; cut-off not given, nearly all actives have AC50 up to about 26 µM;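 further: cells exposed to compound for 48 hours before readout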). The settings on record: JHH-DIPG-1 glioma viability, CellTiter-Glo ATP luminescence.
Test [8] can be described thus: SU-DIPG-XXV glioma cell viability, MIPE5.0 library, qHTS (AID 1347068; cut-off not given, nearly all actives have IC50 up to about 30 µM).
Test [9] in a line: sensitizers of A549 cells to miR-34 induction, primary screen, imaging, A549 dox-inducible miR-34, nuclei and caspase counts (AID 1347080;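 active means compounds whose cell count with miR-34 switched on is under 0.7 times the count with it off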). Particulars: A549 miR-34 inducible, Hoechst nuclei count, 48 h.
A short description of test [10]: survival rescue of mitochondrial mutant cells in low glucose, primary screen, MELAS cybrids, Rieske KO mouse fibroblasts, CellTiter-Glo (AID 1508586;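 active means mean z-score across replicates of 1.96 or higher in either the MELAS or the Rieske mutant cell line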;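 further: z relative to plate mean and SD of compound and empty wells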).
A short description of test [11]: ovarian cancer cell viability with rucaparib, profiling panel, oncology-focused library, rucaparib conditional (AID 1508598). The settings on record: patient-derived ovarian cancer cells, CellTiter-Glo viability, 144 h, stronger effect = lower value.
The mark [12] stands for this setting: stronger effect = lower value, cell number ratio, induced over uninduced.
Where [13] appears, read: measured here: relative caspase fold change +Dox/-Dox.
Where [14] appears, read: measured here: total cells with miR-34 induction, stronger effect = lower value.
Where [15] appears, read: measured here: total cells without miR-34 induction.
[16] abbreviates: MELAS cybrid survival, CellTiter-Glo 48 h, stronger effect = higher value.
Setting [17] is: Rieske KO mouse fibroblast survival, CellTiter-Glo 72 h.

As a reminder, the AC50 is the midpoint of the concentration-response curve, whichever way the signal moves. For `CCN1CCN(CC(=O)Nc2ccc(-c3cccc4c(=O)cc(N5CCOCC5)oc34)c3sc4ccccc4c23)CC1`, the AC50 is 9.1 µM (active) in test [1]; 18.7 µM (active) in test [2]; 16.6 µM (active) in test [3]; 11.8 µM (active) in test [4]; 6.45 µM (active) in test [5]; 5.9 µM (active) in test [6]. Besides, in [7], the AC50 is 12.9 µM (active).
With `O=C1CCC[C@@H]2[C@H]3CCC[N+]4([O-])CCC[C@@H](CN12)[C@@H]34` (some centres not stated), the compound was classed as inactive in test [1], in test [2], in [3], in [4], in [5] and in test [6]. Further, the call in [7] and in test [8] was inactive.
Broadly, the viability is a read-out of living cells in per cent, often relative to untreated cells. With `C=C(c1ccc(C(=O)O)cc1)c1cc2c(cc1C)C(C)(C)CCC2(C)C`, the AC50 in [1] is 23.5 µM (active); in [5], 0.118 µM (active). The compound was classed as inactive in test [2], in test [3], in [4], in [6] and in test [8]. The fold change was 0.951 (inactive) and 0.85 (inactive) in test [9] (setting [12]); 1.39 and 1.44 in [9] (setting [13]). Further, the cell count in test [9] (setting [14]) is 6410 and 6330; in [9] (setting [15]), 6740 and 7440. Moreover, the z-score was 0.149 (inactive) and 0.79 (inactive) in [10] (setting [16]); 0.712 and -0.251 in test [10] (setting [17]). For the same compound, the viability in test [11] (at 0.000305 µM, OCI-C5x cells, with rucaparib 10 µM, 100% = cells with rucaparib alone) is 115% (inactive); in [11] (at 0.000305 µM, OCI-C5x cells, without rucaparib), 109% (inactive); in test [11] (at 0.000305 µM, OCI-P5x cells, with rucaparib 20 µM, 100% = cells with rucaparib alone), 90.9% (active); in [11] (at 0.000305 µM, OCI-P5x cells, without rucaparib), 106% (inactive); in test [11] (at 0.00122 µM, OCI-C5x cells, with rucaparib 10 µM, 100% = cells with rucaparib alone), 116% (inactive); in test [11] (at 0.00122 µM, OCI-C5x cells, without rucaparib), 109% (inactive). Also, the viability in test [11] (at 0.00122 µM, OCI-P5x cells, with rucaparib 20 µM, 100% = cells with rucaparib alone) is 96% (active); in test [11] (at 0.00122 µM, OCI-P5x cells, without rucaparib), 111% (inactive); in [11] (at 0.00488 µM, OCI-C5x cells, with rucaparib 10 µM, 100% = cells with rucaparib alone), 112% (inactive); in test [11] (at 0.00488 µM, OCI-C5x cells, without rucaparib), 120% (inactive); in test [11] (at 0.00488 µM, OCI-P5x cells, with rucaparib 20 µM, 100% = cells with rucaparib alone) it was 108% (inactive); in test [11] (at 0.00488 µM, OCI-P5x cells, without rucaparib), 120% (inactive). In addition, the viability in [11] (at 0.0195 µM, OCI-C5x cells, with rucaparib 10 µM, 100% = cells with rucaparib alone) was 108% (inactive); in [11] (at 0.0195 µM, OCI-C5x cells, without rucaparib), 119% (inactive); in test [11] (at 0.0195 µM, OCI-P5x cells, with rucaparib 20 µM, 100% = cells with rucaparib alone), 113% (inactive); in [11] (at 0.0195 µM, OCI-P5x cells, without rucaparib), 124% (inactive); in test [11] (at 0.0781 µM, OCI-C5x cells, with rucaparib 10 µM, 100% = cells with rucaparib alone) it was 106% (inactive); in [11] (at 0.0781 µM, OCI-C5x cells, without rucaparib), 106% (inactive). The viability in test [11] (at 0.0781 µM, OCI-P5x cells, with rucaparib 20 µM, 100% = cells with rucaparib alone) was 112% (inactive); in test [11] (at 0.0781 µM, OCI-P5x cells, without rucaparib), 125% (inactive); in test [11] (at 0.313 µM, OCI-C5x cells, with rucaparib 10 µM, 100% = cells with rucaparib alone) it was 103% (inactive); in [11] (at 0.313 µM, OCI-C5x cells, without rucaparib) it was 122% (inactive); in [11] (at 0.313 µM, OCI-P5x cells, with rucaparib 20 µM, 100% = cells with rucaparib alone) it was 115% (inactive); in test [11] (at 0.313 µM, OCI-P5x cells, without rucaparib), 130% (inactive). In addition, the viability in [11] (at 1.25 µM, OCI-C5x cells, with rucaparib 10 µM, 100% = cells with rucaparib alone) is 98% (active); in test [11] (at 1.25 µM, OCI-C5x cells, without rucaparib) it was 122% (inactive); in [11] (at 1.25 µM, OCI-P5x cells, with rucaparib 20 µM, 100% = cells with rucaparib alone), 117% (inactive); in test [11] (at 1.25 µM, OCI-P5x cells, without rucaparib), 126% (inactive); in test [11] (at 5 µM, OCI-C5x cells, with rucaparib 10 µM, 100% = cells with rucaparib alone), 101% (inactive); in [11] (at 5 µM, OCI-C5x cells, without rucaparib), 128% (inactive). Further, the viability in test [11] (at 5 µM, OCI-P5x cells, with rucaparib 20 µM, 100% = cells with rucaparib alone) was 116% (inactive); in [11] (at 5 µM, OCI-P5x cells, without rucaparib), 125% (inactive).
As to `CC(C)n1cnc2c(NCCc3ccc(O)cc3)nc(-c3csc4ccccc34)nc21`, the AC50 was 18.6 µM (active) in test [1]; 7.43 µM (active) in test [2]; 18.7 µM (active) in test [3]; 10.5 µM (active) in test [4]; 18.6 µM (active) in test [5]; 20.9 µM (active) in test [6]. Also, the AC50 in [7] was 13.2 µM (active). Moreover, in test [8], the compound was called inactive. Further, the fold change in test [9] (setting [12]) is 0.908 (inactive); in test [9] (setting [13]), 0.471. Besides, the cell count in test [9] (setting [14]) came to 6480; in test [9] (setting [15]) it was 7140. The z-score in [10] (setting [16]) is -0.0908 (inactive); in test [10] (setting [17]), 0.499.
With `Cn1c2cc(S(C)=O)sc2c2cnn(Cc3cccc(N)c3)c(=O)c21` (configuration not stated), the call in test [1], in test [2], in [3], in [4], in test [5] and in test [6] was inactive. Moreover, the compound was classed as inactive in [7] and in test [8].
